± gives the standard deviation of the averaged measurements. The full ranking holds about 33,000 sequences; the median of “E-score (rank enrichment, -0.5 to 0.5)” is about -0.0043, and the highest 2% start at about 0.24. Shown is part of a subset that was picked to be rich in the highest values.
tested on: 2Sp-muMax20 (muMax20 with two 2,6-bis(methyl)pyridine Cys staples); test: PBM 8-mer E-score (E-score (rank enrichment, -0.5 to 0.5)); higher = stronger preferential binding
Protocol: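 Protein binding microarray (universal PBM chip covering all 10-mers in fixed probe flanks) with chemically synthesized human Max(13-93) bHLH-LZ analogs (not full-length Max) bearing noncanonical residues (hArg, Tha, Aib, Nle at 65) and aromatic Cys staples. Read-out per 8-mer (and its reverse complement): E-score (rank-based enrichment, -0.5 to 0.5) and Z-score of median probe intensity.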

Row | Sequence | PBM 8-mer E-score
1 | GCGCATCA | 0.0862 ± 0.011
2 | CACACACC | -4e-05 ± 0.065
3 | CGCATTAA | 0.0861 ± 0.014
4 | ATAAAAAC | 0.116 ± 0.046
5 | CTACCATC | -0.168 ± 0.094
6 | ACGTGTCG | 0.18 ± 0.033
7 | TAACTATA | 0.255 ± 0.07
8 | CGCTTATA | 0.116 ± 0.018
9 | GATAGGGC | 0.081 ± 0.019
10 | GGCGGACC | -0.233 ± 0.004
11 | TATTATAA | 0.244 ± 0.079
12 | CTCATTAC | 0.197 ± 0.087
13 | CCATGTTA | 0.155 ± 0.054
14 | ATTCGTCA | 0.0337 ± 0.012
15 | CCATCCCG | -0.00777 ± 0.0093
16 | ACCCCCAC | -0.19 ± 0.027
17 | ACTGAATG | -0.0577 ± 0.048
18 | GTCCATCA | -0.0683 ± 0.092
19 | TTAGGAAA | -0.00284 ± 0.012
20 | AACAATAC | 0.263 ± 0.0036
21 | CATAGCAC | 0.301 ± 0.019
22 | CAAAAGTG | 0.11 ± 0.016

Row | Sequence | PBM 8-mer E-score
23 | ACATGTTC | 0.161 ± 0.04
24 | AATCAGCC | 0.0385 ± 0.041
25 | GACATATA | 0.12 ± 0.0021
26 | AAATGCTA | 0.251 ± 0.058
27 | ATCATGCG | 0.136 ± 0.013
28 | ACTTAGCC | -0.0201 ± 0.091
29 | GAACGTGA | -0.0484 ± 0.032
30 | AATGCATG | 0.233 ± 0.038
31 | CCTCAGGA | -0.147 ± 0.12
32 | ACCCCGCT | -0.0295 ± 0.018
33 | AGGAATGA | 0.0595 ± 0.018
34 | CTCAATTA | 0.0912 ± 0.079
35 | CACATAAC | 0.0249 ± 0.13
36 | ACGTGTGC | 0.238 ± 0.029
37 | ACATAGTA | 0.118 ± 0.076
38 | ATATATTA | 0.264 ± 0.012
39 | CAGGAACC | -0.307 ± 0.049
40 | ACGCATGG | 0.13 ± 0.026
41 | CCATTCGC | -0.13 ± 0.11
42 | AAGATATA | 0.259 ± 0.022
43 | CTAGTAAA | 0.12 ± 0.047
44 | AGTGCATG | 0.0577 ± 0.061

Row | Sequence | PBM 8-mer E-score
45 | GACTATAC | 0.141 ± 0.068
46 | GTTGATTA | 0.25 ± 0.057
47 | CTCTAGTA | 0.125 ± 0.045
48 | CCCCGATC | -0.166 ± 0.013
49 | GCTTACGA | 0.0276 ± 0.057
50 | GTATTATA | 0.259 ± 0.053
51 | GAGAGACA | -0.174 ± 0.03
52 | TGTATAAA | 0.254 ± 0.018
53 | CGAGGAAG | -0.0173 ± 0.064
54 | ATCCAGTC | -0.0864 ± 0.015
55 | GCCATTCC | -0.155 ± 0.069
56 | TATCCATA | 0.15 ± 0.012
57 | TTCTAAAA | -0.19 ± 0.05
58 | ACCTCCCA | -0.071 ± 0.0025
59 | ACAAGTCA | 0.0779 ± 0.031
60 | GATATTAA | 0.118 ± 0.0066
61 | CTTCGGAA | -0.0272 ± 0.017
62 | AGACCGAG | -0.0567 ± 0.059
63 | ATACGCAA | 0.308 ± 0.062
64 | CCTGGATA | -0.0904 ± 0.0036
65 | CCTGCCCG | -0.0476 ± 0.0022
66 | CAACCTCG | -0.194 ± 0.05

Row | Sequence | PBM 8-mer E-score
67 | GTACAGTA | 0.137 ± 0.034
68 | GTGGGATA | 0.292 ± 0.047
69 | ATATGGAG | 0.127 ± 0.014
70 | ACTAAGCT | -0.0864 ± 0.087
71 | CTCAGGTC | -0.298 ± 0.018
72 | CCGTCGAG | -0.0626 ± 0.0034
73 | ATGTAATG | 0.134 ± 0.074
74 | CATGCGTA | 0.291 ± 0.02
75 | ATATTTTA | 0.245 ± 0.02
76 | AAGGCGTG | -0.0484 ± 0.012
77 | TCGATTCA | 0.0577 ± 0.023
78 | CATTCACA | 0.248 ± 0.016
79 | AAACTTAT | 0.203 ± 0.022
80 | AAGGCTAA | 0.0957 ± 0.095
81 | CTATATAC | 0.204 ± 0.022
82 | CATGCTTC | 0.244 ± 0.013
83 | ACATAGCT | -0.143 ± 0.0071
84 | GCGTGGTA | 0.237 ± 0.045
85 | AATGAAGC | 0.0104 ± 0.028
86 | CATGTTAA | 0.191 ± 0.048
